Inconclusive results are not listed. The source made the active and inactive calls. Calls come from the whole dose curve; as a rule, active = well fitted curve in either direction with a large enough effect (not every such curve was filed as active); inconclusive = small, poorly fitted or top-dose-only effect, or another doubt; inactive = flat fitted curve, though single readings scatter.
Test: AP1 Signaling Pathway (AID 357)
Details: ME-180 AP-1-bla reporter, EGF-induced, beta-lactamase ratio, 5 h; at 17.2 µM (top of the series) unless noted
How it was run: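 ME-180 cells with beta-lactamase reporter under AP-1 response element, stimulated with EC50 EGF; compounds tested in titration series, 5 h at 37 °C. CCF4 substrate added 2.5 h at room temperature; 460/530 nm emission ratio gave %activity and AC50.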
% is set by controls: 0 for no effect and ±100 for the full control effect.

Activity change, negative = inhibition, inactive:
CCOC(=O)c1c(C)[nH]sc1=S 4.4%
CN1C(=O)N(c2ccccc2)C(Nc2nncs2)C1(C)C (stereo not drawn) 2.23%
Cc1cc2c(c(=O)n1Cc1cccnc1)C(c1ccccc1)C(C#N)=C(N)O2 (stereo not drawn) -14.1%
CC(NC(=O)Nc1cccnc1)(C(F)(F)F)C(F)(F)F -12.1%
COc1ccc[nH]c1=O 14.3%
Cc1c2c([n+]3n1CCC3)CC(C)(C)CC2=O 8.99%
CC(=O)C1=C(O)C(=O)N(Cc2cccnc2)C1c1ccccc1Cl (stereo not drawn) 3.06%
O=C(NCCCn1ccnc1)C(Cc1ccccc1)N1C(=O)c2ccccc2C1=O (stereo not drawn) -14.7%
S=c1[nH]nc(-c2ccccc2)n1Cc1ccccc1 -4.69%
CCOC(=O)c1c(CN2CCCCC2)oc2ccc(OC)cc12 21.2%
COC(=O)CC1=NC(=O)CS1 17.8%
c1ccc(OCc2nn3c(C4CCCCC4)nnc3s2)cc1 -8.37%
COc1ccc(C(=O)c2ccc(N3CCOCC3)cc2)c(OC)c1 -17.3%
C/C(=N\O)c1c(C)c2ccccc2n1C 2.06%
CC1(C)Cc2c(c(-c3ccccc3)nc3[nH][nH]c(=O)c23)CO1 -1.59%
O=C1OC(Nc2ccc(Br)cn2)c2ccccc21 (stereo not drawn) 12.2%
Cc1nnc2n(-c3ccccc3)c(=O)c3c4c(sc3n12)COC(C(C)C)C4 (stereo not drawn) -3.43%
O=C1CC(c2ccccc2)n2nc(N3C(=O)c4ccccc4C3=O)nc2N1 (stereo not drawn) 0.103%

Reference: PubChem BioAssay (NCATS)
